# Reference: PubChem BioAssay (NCATS)
# Inconclusive results are not listed. Active and inactive are the calls of the source. Unless noted, calls follow the shape of the dose curve; as a rule, active = well fitted curve in the direction sought with a large enough effect; inconclusive = small, poorly fitted or top-dose-only effect, or another doubt; inactive = no such curve, though single readings can be large; an effect the other way counts as inactive or inconclusive.
# Tests used:
# [1] = Primary qHTS to identify inhibitors of SARS-CoV-2 cell entry (AID 1645846; calls by dose curve; also: nearly all actives have a fitted effect of over 45% in size); settings: SARS-CoV-2 pseudovirus cell entry assay, luminescence; activity change, negative = inhibition: at 57.1 µM (top of the series) unless noted
# How it was run: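 HEK293 cells stably expressing human ACE2, pre-treated 1 h with compound, then infected with MLV particles pseudotyped with Wuhan-Hu-1 spike (C-terminal 19-aa truncation). Luciferase luminescence after 48 h at 37 °C, normalised to spike PP and bald PP.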
# [2] = Primary qHTS for inhibitors of nuclear receptor binding SET domain protein 2 (NSD2) in an isogenic RCH-ACV NSD2 p.E1099K mutant (9B) (AID 1645876); settings: RCH-ACV NSD2 E1099K (9B) viability, CellTiter-Glo, 72 h; series mostly up to 44.9 µM; also: nearly all actives have a fitted effect of over 70% in size
# [3] = qHTS assay to identify inhibitors of the type 1 interferon - major histocompatibility complex class I in skeletal muscle: Counter screen cell viability and HiBit confirmation (AID 1347412); settings: iHSKM muscle cells + IFN-b, HiBiT or CellTiter-Glo, 24 h; for activity change, negative = inhibition: at 45.9 µM (top of the series); as to activity change, negative = inhibition: % is scaled to controls: 0 for no effect and ±100 for the full control effect; as to all read-outs here: nearly all actives have a fitted effect of over 60% in size
# How it was run: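 CRISPR HLA-B*08:01-HiBit immortalized human myoblasts (C25cl48) stimulated with 4 ng/ml IFN-beta and compounds (12-point 1:3, top 46 uM final) for 24 h at 37 C. Duplicate plates read by HiBit lytic luminescence or CellTiter Glo ATP.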
# [4] = Primary qHTS for inhibitors of nuclear receptor binding SET domain protein 2 (NSD2) in an RCH-ACV wild type WT cells (2C) (AID 1645877); settings: RCH-ACV (leukaemia line) NSD2 WT (2C) viability, CellTiter-Glo, 72 h; series mostly up to 44.9 µM; also: nearly all actives have a fitted effect of over 70% in size
# [5] = VSVG counterscreen qHTS to identify inhibitors of SARS-CoV-2 cell entry (AID 1645847; calls by dose curve; also: nearly all actives have a fitted effect of over 65% in size; as to activity change, negative = inhibition: % is scaled to controls: 0 for no effect and ±100 for the full control effect); settings: VSV-G pseudotyped particle entry, luciferase; series mostly up to 57.2 µM
# How it was run: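 HEK293-ACE2 cells (Expi293F, human ACE2) pretreated 1 h with compound, then infected with MLV-based VSV-G pseudotyped particles for 48 h at 37 C; luciferase luminescence normalized to VSV-G PP and bald PP wells.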
# [6] = Confirmatory qHTS to identify inhibitors of SARS-CoV-2 cell entry (AID 1645844; calls by dose curve; also: nearly all actives have a fitted effect of over 45% in size); settings: SARS-CoV-2 pseudotyped particle cell entry, luciferase; series mostly up to 57.2 µM
# How it was run: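 HEK293-ACE2 cells (Expi293F stably expressing human ACE2) were pretreated with compounds for 1 hr at 37C, then infected with MLV-based particles carrying Wuhan-Hu-1 spike (C-terminal 19-aa truncation). Luciferase luminescence read after 48 hr; normalized to spike PP (100%) and bald PP (0%).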
# [7] = target: Cytochrome P450 2D6 (Homo sapiens) (UniProt P10635); experiment: Cytochrome P450 family 2 subfamily D member 6 (CYP2D6) small molecule antagonists: luciferase biochemical (cell-free) qHTS assay (AID 1645840; active = well fitted curve in the direction sought with a large enough effect in the repeat runs; an effect the other way counts as inactive or inconclusive; also: nearly all actives have a fitted effect of over 55% in size; as to activity change, negative = inhibition: % is scaled to controls: 0 for no effect and ±100 for the full control effect); settings: P450-Glo CYP2D6 enzyme, luciferin luminescence, 1 h; series mostly up to 57.4 µM
# How it was run: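 P450-Glo luminescent screen: recombinant CYP2D6 enzyme–proluciferin substrate mix preincubated with compound 10 min at room temperature, then NADPH regeneration added for 1 h at room temperature. Detection reagent added for 20 min; luciferin light read as relative luminescence units.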
# Potency is read from the fitted curve at half-maximal effect.
# Cytochrome P450 2D6 (Homo sapiens), sequence (P10635 whole entry, looked up): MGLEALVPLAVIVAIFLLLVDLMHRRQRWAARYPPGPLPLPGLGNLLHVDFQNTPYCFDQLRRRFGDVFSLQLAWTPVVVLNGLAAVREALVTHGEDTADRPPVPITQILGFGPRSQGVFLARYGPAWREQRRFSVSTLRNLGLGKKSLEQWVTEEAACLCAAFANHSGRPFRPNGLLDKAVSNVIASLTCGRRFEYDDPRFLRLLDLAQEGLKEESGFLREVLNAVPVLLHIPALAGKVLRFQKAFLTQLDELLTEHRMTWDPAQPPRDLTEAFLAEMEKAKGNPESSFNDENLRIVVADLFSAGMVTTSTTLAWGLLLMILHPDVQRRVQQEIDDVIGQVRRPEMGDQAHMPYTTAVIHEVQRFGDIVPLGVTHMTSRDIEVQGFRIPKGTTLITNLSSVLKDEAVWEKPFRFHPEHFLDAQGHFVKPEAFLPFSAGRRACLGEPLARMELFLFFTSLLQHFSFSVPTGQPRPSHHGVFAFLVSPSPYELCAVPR
compound,measurement,setting,value
O=C(O)CNC(=O)C1C(=O)N(C2CCCCC2)C(=O)N(C2CCCCC2)C1=O,"activity change, negative = inhibition",[1],-12.5%
same,Potency,[2],inactive
O=C1/C(=C\c2ccccc2)C[C@@]2(O)[C@H]3Cc4ccc(O)c5c4[C@@]2(CCN3CC2CC2)[C@H]1O5,Potency,[3]; HiBiT,3520 nM (active)
CO/C1=C/C(C)=C\[C@@H](C)[C@@H](O)[C@@H](C)C/C(C)=C\C=C/[C@H](OC)[C@@H]([C@@H](C)[C@@H](O)[C@H](C)[C@@]2(O)C[C@@H](O)[C@H](C)[C@@H](C(C)C)O2)OC1=O,Potency,[1],1580 nM (active)
same,Potency,[2],49.4 nM (active)
same,Potency,[4],39.3 nM (active)
Cc1[nH]ncc1-c1cc2nc([C@@H]3CC4CCN3CC4)[nH]c(=O)c2s1,Potency,[2],2350 nM (active)
same,Potency,[4],934 nM (active)
same,Potency,[3]; HiBiT,4430 nM (active)
same,"activity change, negative = inhibition",[3]; Viability,15.9% (inactive)
C[C@@]12OC(=O)[C@]1([C@@H](O)[C@@H]1C=CCCC1)NC(=O)[C@@H]2CCCl,"activity change, negative = inhibition",[1],-97.7%
same,Potency,[2],118 nM (active)
same,Potency,[4],105 nM (active)
same,Potency,[3]; HiBiT,176 nM (active)
C=C[C@H]1CN2CCC1C[C@@H]2[C@@H](O)c1ccnc2ccccc12 (some centres not stated),"activity change, negative = inhibition",[1],-29.6%
same,Potency,[2],inactive
same,Potency,[4],inactive
CCCCCCC(C)(C)c1cc(O)c2c(c1)OC(C)(C)C1CC=C(CO)C[C@H]21 (some centres not stated),"activity change, negative = inhibition",[1],-8.86%
same,Potency,[2],inactive
same,Potency,[4],inactive
same,Potency,[3]; Viability,35200 nM (active)
CC(C)(O)/C=C\C(=O)[C@](C)(O)[C@H]1[C@H](O)C[C@]2(C)[C@@H]3CC=C4[C@@H](C=C(O)C(=O)C4(C)C)[C@]3(C)C(=O)C[C@@]12C,Potency,[1],794 nM (active)
same,Potency,[2],52.5 nM (active)
same,Potency,[4],46.8 nM (active)
same,Potency,[3]; HiBiT,6250 nM (active)
same,"activity change, negative = inhibition",[3]; Viability,186% (inactive)
C=C(C)[C@@H]1CCC(C)=C[C@H]1c1c(O)cc(CCCCC)cc1O,Potency,[5],24100 nM (active)
same,Potency,[2],18600 nM (active)
same,Potency,[4],20900 nM (active)
same,"activity change, negative = inhibition",[3]; Viability,5.14% (inactive)
CC(=O)OC[C@H]1O[C@@H]([S-])[C@H](OC(C)=O)[C@@H](OC(C)=O)[C@@H]1OC(C)=O.CC[PH+](CC)CC.[Au],Potency,[1],1260 nM (active)
same,Potency,[2],742 nM (active)
same,Potency,[4],742 nM (active)
same,Potency,[3]; HiBiT,1110 nM (active)
O=C(CBr)N1CC([N+](=O)[O-])([N+](=O)[O-])C1,"activity change, negative = inhibition",[1],-11.3% [at 114 µM]
CO[C@H]1CCC(O[C@H]2C[C@H]([C@]3(C)CC[C@]4(C[C@H](O)[C@@H](C)[C@@H]([C@@H](C)/C=C(\C)C(=O)[C@H](C)C[C@H](C)C(=O)O)O4)O3)O[C@]3(O[C@@H]([C@H]4O[C@@](O)(CO)[C@H](C)C[C@@H]4C)C[C@@H]3C)[C@@H]2C)O[C@@H]1C (some centres not stated),Potency,[6],681 nM (active)
same,Potency,[5],607 nM (active)
same,Potency,[2],209 nM (active)
same,Potency,[3]; HiBiT,12500 nM (active)
same,Potency,[3]; Viability,14000 nM (active)
CCC1/C=C/C=CCC(C)C(O)[C@@](C)(O)C(=O)C(C)C(O)C(C)C(=O)C(C)C(O)C(C)C=CC(=O)O[C@H]2C(C)C(CC1)O[C@]1(CCC(C)C(CC(C)O)O1)C2C (some centres not stated),"activity change, negative = inhibition",[3]; HiBiT,-31.9% (inactive)
same,"activity change, negative = inhibition",[3]; Viability,-23.7% (inactive)
C[C@@H]1CC[C@@]2(OC1)O[C@H]1C[C@H]3[C@@H]4CC=C5C[C@@H](O[C@@H]6O[C@H](CO)[C@@H](O[C@@H]7O[C@@H](C)[C@H](O)[C@@H](O)[C@H]7O)[C@H](O)[C@H]6O[C@@H]6O[C@@H](C)[C@H](O)[C@@H](O)[C@H]6O)CC[C@]5(C)[C@H]4CC[C@]3(C)[C@H]1[C@@H]2C,Potency,[1],12600 nM (active)
same,Potency,[2],2350 nM (active)
same,Potency,[4],3320 nM (active)
same,Potency,[3]; HiBiT,22200 nM (active)
same,Potency,[3]; Viability,17600 nM (active)
CN1C(=O)[C@@H](NC(=O)[C@H](CCC(F)(F)F)[C@H](CCC(F)(F)F)C(N)=O)N=C(c2ccccc2)c2ccccc21,"activity change, negative = inhibition",[1],-8.27%
same,Potency,[2],inactive
same,Potency,[4],inactive
CC(N[C@H]1C[C@@H]1c1ccccc1)c1ccc2c(c1)OCCO2 (some centres not stated),Potency,[2],inactive
same,Potency,[4],inactive
CC(C)[C@]12O[C@H]1[C@@H]1O[C@@]13[C@@]1(C)CCC4=C(COC4=O)[C@@H]1C[C@@H]1O[C@@]13C2=O,Potency,[6],271 nM (active)
same,"activity change, negative = inhibition",[1],-93.1%
same,Potency,[5],341 nM (active)
same,Potency,[2],37.2 nM (active)
same,Potency,[4],33.2 nM (active)
same,Potency,[3]; HiBiT,49.7 nM (active)
same,"activity change, negative = inhibition",[3]; Viability,4.52% (inactive)
CC1(C)CC[C@]2(NC(=O)C(C)(F)F)CC[C@]3(C)[C@H](C(=O)C=C4[C@@]5(C)C=C(C#N)C(=O)C(C)(C)[C@@H]5CC[C@]43C)[C@@H]2C1,Potency,[4],7420 nM (active)
same,Potency,[3]; HiBiT,1570 nM (active)
COc1cc2cc(c1Cl)N(C)C(=O)C[C@H](OC(=O)C(C)C)[C@]1(C)O[C@@H]1[C@H](C)[C@@H]1C[C@@](O)(NC(=O)O1)[C@H](OC)/C=C/C=C(\C)C2,Potency,[2],inactive
same,Potency,[4],inactive
Cc1c(N)nc([C@H](CC(N)=O)NC[C@@H](N)C(N)=O)nc1C(=O)N[C@H](C(=O)N[C@@H](C)[C@H](O)[C@@H](C)C(=O)N[C@@H](C(=O)NCCc1nc(-c2nc(C(=O)NCCC[S+](C)C)cs2)cs1)[C@@H](C)O)C(O[C@H]1O[C@H](CO)[C@H](O)[C@@H](O)[C@H]1O[C@H]1O[C@H](CO)[C@@H](O)[C@H](OC(N)=O)[C@@H]1O)c1cnc[nH]1 (some centres not stated),Potency,[5],34.1 nM (active)
same,Potency,[2],inactive
CNC(C)[C@@H](O)c1ccc(O)cc1 (some centres not stated),Potency,[7],inactive
CC1(C)[C@H](C=C(Cl)Cl)[C@@H]1C(=O)OCc1c(F)c(F)cc(F)c1F,Potency,[7],inactive
same,Potency,[1],inactive
O1[As]2O[As]1O2,Potency,[6],19200 nM (active)
same,Potency,[5],15200 nM (active)
CCOC(=O)C=C(C)C=CC[C@@H](C)CCCC(C)C,Potency,[7],inactive
C[C@]12C[C@@H]3S[C@H]3C[C@@H]1CC[C@H]1[C@H]3CC[C@@H](O)[C@@]3(C)CC[C@@H]12,Potency,[7],inactive
same,Potency,[1],inactive
CCCCN=C(N)NC(=N)N,outcome,[6],inactive
same,outcome,[1],inactive [setting not given]
CCCCCCCCCCCCCCCCCCCCCC(=O)Nc1ccn([C@@H]2O[C@H](CO)[C@@H](O)[C@@H]2O)c(=O)n1,Potency,[6],inactive
same,"activity change, negative = inhibition",[1],-93.7% [at 27.1 µM]
same,Potency,[5],inactive
CC(Cc1ccc2c(c1)OCO2)NCC(O)c1ccc(O)c(O)c1 (configuration not stated),Potency,[7],674 nM (active)
NCCNc1ccc(NCCN)c2c1C(=O)c1ccncc1C2=O,Potency,[6],1520 nM (active)
same,Potency,[1],7940 nM (active)
same,Potency,[5],3040 nM (active)
C/C1=C/C[C@@H](/C(C)=C/c2csc(C)n2)OC(=O)C[C@H](O)C(C)(C)C(=O)[C@H](C)[C@@H](O)[C@@H](C)CCC1,"activity change, negative = inhibition",[1],-64.3%
same,Potency,[5],60.7 nM (active)
same,Potency,[2],52.5 nM (active)
same,Potency,[4],41.7 nM (active)
same,"activity change, negative = inhibition",[3]; Viability,-15.3% (inactive)
